CtBP-E1A inh – blocks the CtBP interaction with E1A | AID 651724 | AlphaScreen GST-E1A/His-CtBP binding, 1536-well; hits give low values | activity change, % (no concentration beside the values) | 340,000 compounds, 0.49% hits; in the data active = activity change below about -65%; inconclusive = mostly about -30% to -63%; also: % is scaled to controls: 0 for no effect and ±100 for the full control effect
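Homogeneous bead-based format: GST-tagged E1A captured on glutathione donor beads, His-tagged CtBP on nickel acceptor beads; compounds precede bead addition by 2 h at 37 °C.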
JMJD2A Tudor – inhibitors of human JMJD2A Tudor domain; 390,000 compounds, 4.4% hits; AlphaScreen JMJD2A-Tudor / H3K4me3 peptide binding; Potency, µM (series often up to 114 µM), without a hit: at the top dose activity change, negative = inhibition, hits mostly inhibitors; O75164; also: potency is read from the fitted curve at half-maximal effect; % is scaled to controls: 0 for no effect and ±100 for the full control effect; nearly all actives have a fitted effect of over 50% in size
BAZ2B inh – blocks human BAZ2B; Q9UIF8; AlphaScreen BAZ2B-H3K14Ac peptide displacement; Potency, µM (highest dose often 114 µM), for the others: at the highest dose activity change, negative = inhibition, most hits filed as inhibitors; 360,000 compounds, 4.4% hits; also: potency is read from the fitted curve at half-maximal effect; % is scaled to controls: 0 for no effect and ±100 for the full control effect; nearly all actives have a fitted effect of over 60% in size
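Complex of BAZ2B and biotin-H3K14Ac (50 nM apiece) forms over 30 min at RT, then faces library compounds up to 110 uM for another 30 min; AlphaScreen beads added, 20 min dark incubation, luminescence read.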
Six1-Eya2 inh – Six1/Eya2 interaction inhibition. activity change, % (no concentration beside the values). 360,000 compounds, 0.56% hits. AlphaScreen GST-Six1/His-Eya2 binding, biochemical; hits give low values. AID 651725; in the data active = activity change below about -65%; inconclusive = mostly about -30% to -63%; also: % is scaled to controls: 0 for no effect and ±100 for the full control effect
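Compounds are tested against tagged Six1 and Eya2 proteins bridged by glutathione donor and nickel acceptor beads; after a one-hour incubation at 37 °C without light, AlphaScreen emission is recorded.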
TDP1 inh – TDP1 (human) enzyme inhibition | Potency, µM (titrated, usually from 130 µM), inactives show at the highest dose activity change, negative = inhibition, hits mostly inhibitors | AID 485290 | recombinant TDP1, AlphaScreen DNA substrate cleavage | 350,000 compounds, 0.28% hits; also: potency is read from the fitted curve at half-maximal effect; % is scaled to controls: 0 for no effect and ±100 for the full control effect; nearly all actives have a fitted effect of over 40% in size
Target sequence (Q9NUW8 whole entry, looked up): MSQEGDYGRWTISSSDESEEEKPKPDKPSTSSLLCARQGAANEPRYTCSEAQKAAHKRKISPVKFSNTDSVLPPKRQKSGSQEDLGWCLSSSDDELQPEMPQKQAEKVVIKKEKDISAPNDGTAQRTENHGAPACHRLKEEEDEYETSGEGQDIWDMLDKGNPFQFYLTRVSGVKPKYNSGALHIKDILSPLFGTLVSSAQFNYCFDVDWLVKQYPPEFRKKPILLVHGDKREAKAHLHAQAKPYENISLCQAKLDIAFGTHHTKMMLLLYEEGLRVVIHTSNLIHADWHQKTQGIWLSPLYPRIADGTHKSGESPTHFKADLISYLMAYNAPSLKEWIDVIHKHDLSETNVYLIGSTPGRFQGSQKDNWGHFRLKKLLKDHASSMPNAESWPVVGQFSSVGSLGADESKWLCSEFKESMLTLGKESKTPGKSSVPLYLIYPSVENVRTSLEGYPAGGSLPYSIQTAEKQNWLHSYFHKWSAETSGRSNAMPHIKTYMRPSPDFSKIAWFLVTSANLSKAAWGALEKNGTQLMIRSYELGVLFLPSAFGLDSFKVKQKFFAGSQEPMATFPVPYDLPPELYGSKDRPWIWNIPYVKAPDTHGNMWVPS
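Here, a 5' biotin and 3' phosphotyrosine-FITC DNA oligonucleotide reports Tdp1 activity: intact substrate bridges AlphaScreen beads, while cleavage leaves a 3' phosphate and drops signal. All incubations at room temperature.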
HP1b binding inh – HP1-beta chromodomain-methylated histone interaction inhibition | AlphaScreen HP1-beta / biotin-H3K9me3 peptide binding | Potency, µM (highest dose often 114 µM), for inactives: at the top dose activity change, negative = inhibition, most hits filed as inhibitors | 390,000 compounds, 0.56% hits; also: potency is read from the fitted curve at half-maximal effect; nearly all actives have a fitted effect of over 70% in size
Target sequence (P83916 whole entry, looked up): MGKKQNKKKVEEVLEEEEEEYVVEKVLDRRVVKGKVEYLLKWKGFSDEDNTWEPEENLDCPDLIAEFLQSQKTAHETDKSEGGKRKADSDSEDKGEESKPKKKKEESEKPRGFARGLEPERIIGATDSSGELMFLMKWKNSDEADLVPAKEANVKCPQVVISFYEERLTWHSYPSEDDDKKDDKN
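HP1-beta protein (50 nM final) preincubated 30 min at room temperature with biotinylated H3(1-18)K9me3 peptide (50 nM) in PBS pH 7.4, 0.01% Tween-20, then compound added for 30 min. AlphaScreen streptavidin donor/nickel chelate acceptor beads (10 ug/mL final), 30 min dark, luminescence read.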
The depositor's hits bear a star; ? = inconclusive; nt = not tested or not shown; [ ] = another dose, or the depositor's remark. Shown are actives, neighbours in structure and some others; about 5.3% of the full set was active somewhere. Unless noted, calls follow the shape of the dose curve; as a rule, active = well fitted inhibition curve with a large enough effect; inconclusive = small, poorly fitted or top-dose-only effect; inactive = no such curve, though single readings can be large or run the other way.

SMILES	CtBP-E1A inh	JMJD2A Tudor	BAZ2B inh	Six1-Eya2 inh	TDP1 inh	HP1b binding inh
CC(N=Cc1cccc(O)c1O)c1ccccc1 (stereo not drawn)	3.2	44.7µM*	50.1µM*	-18.8	?	?
CCc1cc(=O)oc2c(C)c(O)c(CN3CCCCC3)cc12	2.7	79.4µM*	8.9%	4.5	4.9%	23.9%
CCCCn1c(N)c(N(CCOC)C(=O)c2ccc(-c3ccc([N+](=O)[O-])cc3)o2)c(=O)[nH]c1=O	-2.9	-21.8%	?	-20.7	1.3%	-10.4%
Cc1nccn1CCOc1ccc(Cl)cc1	-1.3	4.47µM*	44.7µM*	-18.4	nt	?
COc1ccc(-n2c(=S)[nH]c3[nH]ncc3c2=O)cc1	0.1	?	?	6.3	4.1%	37.2%
Cc1cccc(C)c1OCCN1CCCC1	-0.3	25.1µM*	?	0.2	4.7%	?
Cc1sc(C(C2C(=O)CC(C)(C)CC2=O)C2C(=O)CC(C)(C)CC2=O)cc1[N+](=O)[O-]	nt	28.2µM*	56.2µM*	0.8	10.3%	-8.5%
Cc1cc(OCCn2ccnc2)ccc1C(C)C	3.9	3.16µM*	44.7µM*	-1.7	4.7%	50.1µM*
CCOC(=O)C1=C(N)OC2=C(C(=O)CCC2)C1c1ccccc1OC (stereo not drawn)	10.8	-9.7%	-6.0%	-2.8	-2.4%	45.5%
COc1ccc(OC)c(C2C(C(C)=O)=C(O)C(=O)N2CCC(=O)O)c1 (stereo not drawn)	5.4	?	50.1µM*	3.1	-4.8%	-7.1%
CN1CCC2(CC1)N=C(c1ccc(F)cc1)C(=S)N2C(=O)c1ccc(C(C)(C)C)cc1	-5.2	31.6µM*	35.5µM*	12.1	11.0%	31.6µM*
Cc1nn(C)c(-c2n[nH]c(=S)n2-c2ccccc2)c1Cl	3.8	35.5µM*	3.4%	-4.7	2.6%	19.3%
CCOC(=O)c1[nH]nc(-c2cc(CC)c(O)cc2O)c1-c1cscn1	-5.1	89.1µM*	?	-5.5	-4.8%	25.9%
CC1CN(Cc2ccccc2Cl)CC(C)O1 (stereo not drawn)	16.9	4.47µM*	31.6µM*	5.0	-3.1%	?
CCN(CC)C(=O)c1ccc2c(c1)N(Cc1ccc(C(F)(F)F)cc1)C(=O)c1ccccc1S2	nt	-27.7%	nt	nt	7.0%	28.0%
O=C1OC(c2ccc(F)cc2)=C/C1=C\c1ccc(O)cc1	nt	-16.3%	-3.8%	-2.8	1.7%	6.7%
Cc1ccc(-n2c(SCc3ccccc3C)nc3[nH]ncc3c2=O)cc1C	nt	?	-24.1%	nt	7.6%	9.6%
Cc1ccc(C(C)C)c(OCCCNCc2cccnc2)c1	2.7	-7.0%	-34.4%	3.6	4.3%	30.3%
COc1cccc(C(=O)NCC(c2ccc(N(C)C)cc2)N2CCc3ccccc32)c1 (stereo not drawn)	nt	7.94µM*	7.94µM*	nt	11.2%	10µM*
Cc1cccc(CSc2nnc([C@@H]3CCCN3)o2)c1	3.8	-2.8%	17.2%	-1.1	6.8%	56.5%
COc1cc(C(=O)NCC(c2ccc(N(C)C)cc2)N2CCc3ccccc32)cc(OC)c1OC (stereo not drawn)	nt	15.8µM*	12.6µM*	nt	11.2%	?
Clc1cccc(CNc2cc(-c3ccccc3)nc3nncn23)c1	nt	-1.3%	3.3%	nt	4.7%	37.2%
Cc1nc(N2CCCCC2)sc1C(=O)c1cccc([N+](=O)[O-])c1	-29.4	?	39.8µM*	-17.8	11.0%	?
COc1cccc(-c2nc(Cn3c(=O)cc(C)c4c(C)nn(-c5ccccc5)c43)c(C)o2)c1OC	nt	-19.0%	-13.0%	nt	5.8%	-10.8%
O=C(CCC1COc2ccccc2O1)Nc1ccccn1 (stereo not drawn)	-0.3	0.0%	7.6%	-6.0	4.5%	35.6%
SMILES	CtBP-E1A inh	JMJD2A Tudor	BAZ2B inh	Six1-Eya2 inh	TDP1 inh	HP1b binding inh
COc1ccccc1CNC(=O)Cc1csc2nc(-c3ccc(Cl)cc3)cn12	nt	-5.4%	-11.1%	nt	-1.8%	7.6%[57 µM]
COc1ccc(C2C(C(C)=O)=C(C)N=c3s/c(=C\c4cc(C)n(C)c4C)c(=O)n32)c(OC)c1 (stereo not drawn)	-13.2	?	?	-18.0	2.0%	1.4%
Cc1c(Cl)cccc1NC(=O)C(=O)NCCc1csc(-c2cccc(F)c2)n1	nt	-9.6%	1.1%	nt	5.3%	14.4%[57 µM]
O=C(/C(=N\Nc1ccc(Br)cc1)Sc1nnnn1-c1ccccc1)c1ccccc1	-11.7	-33.6%	?	-19.2	3.4%	1.3%
CCOC(=O)N1CCC(N2Cc3cccc(C(=O)NCc4ccc(OC)cc4)c3C2=O)CC1	nt	nt	?	nt	2.6%	nt
Cc1c(O)ccc2c(CN3CCN(Cc4ccccc4)CC3)cc(=O)oc12	-11.1	-22.1%	2.4%	-11.9	nt	25.1%
COC(=O)c1cc(-c2ccc(C)o2)nc2ccccc12	-9.0	?	?	15.0	nt	?
Cc1cc(C2=NNC(=NC3CC3)SC2)c(C)n1-c1ccccc1F	1.3	28.2µM*	?	-11.4	-2.2%	?
Oc1ccc2cc(Br)ccc2c1CN1CCCC1	-17.2	-12.5%	nt	-9.6	2.7%	-18.8%
O=C(Nc1ccc2c(c1)C(=O)c1ccccc1-2)c1ccccc1	6.9	-9.7%	nt	-4.5	nt	15.8%
O=C(O)c1cccc(NC(=S)NC(=O)c2ccc(-c3ccccc3)cc2)c1	2.0	-3.5%	-36.4%	0.7	-2.4%	15.7%
COc1ccc(S(=O)(=O)n2c([N+](=O)[O-])cnc2C)cc1OC	1.0	?	79.4µM*	0.2	nt	71.7%
COc1ccc(/C=C/C(=O)Nc2nc(N)n(-c3ccccc3)n2)cc1	0.2	-18.6%	50.1µM*	-4.0	5.5%	35.6%
Cc1cc2ccccn2c1C(=O)c1ccc(Cl)c([N+](=O)[O-])c1	-11.6	?	11.2µM*	-13.0	5.1%	?
Oc1cccc2c(NC(=S)Nc3ccc(OC(F)F)cc3)cccc12	-20.3	?	44.7µM*	-10.7	0.6%	?
Cc1ccc2c(c1)c1nnc(SCC(=O)N3CCCc4ccccc43)nc1n2CC(=O)O	-88.1*	-14.1%	-7.2%	-77.8*	0.0%	6.8%
CCC(Sc1nc2n[nH]c(C)c2c(=N)n1-c1ccc(Br)cc1)C(=O)N(CC)CC (stereo not drawn)	nt	-20.1%	-9.9%	nt	7.0%	51.8%
O=C(Nc1ccc(Cl)cc1Cl)N1CCN(c2ncccn2)CC1	nt	9.5%	1.0%	-1.8	3.0%	38.4%
C[N+](C)(C)CCN(Cc1ccc(Cl)cc1)c1ccccn1	2.0	-35.4%	50.1µM*	2.3	1.0%	22.6%
Cc1occc1C(=O)NNC(=O)c1cccc(F)c1	nt	-13.5%[11.4 µM]	-6.3%	5.1	-2.4%	25.1%
CC(=O)N1CCc2cc(Br)cc(S(=O)(=O)CCC(=O)N3CCN(c4ccccc4)CC3)c21	nt	-20.5%	0.8%	nt	-2.9%	11.6%
Cc1cc(C)nc(NNS(=O)(=O)c2ccc(F)c(Cl)c2)n1	0.0	-30.7%	79.4µM*	-2.1	-7.1%	14.6%
COc1ccc(CNC(=O)COC(=O)c2ccc(S(=O)(=O)NCc3ccco3)cc2)cc1	9.4	-23.2%	nt	-7.9	17.8µM*	-2.8%
O=C(CCn1cnc(-c2ccccc2)c1-c1ccccc1)N/N=C/c1ccccc1O	-28.7	25.1µM*	?	-19.0	9.5%	?
COc1ccc(NC(=O)c2cc3c(=O)n(Cc4cccnc4)ccc3nc2C)cc1Cl	nt	-20.3%	12.8%	nt	8.4%	85.6%

Screening data from PubChem.
